C diff growth – blocks growth of Clostridium difficile | 86,000 tested, 0.25% active | growth activity, negative = inhibition, % at 16 µg/mL (by protocol) | Clostridium difficile clinical isolate growth, OD600, 24 h; active compounds read low | AID 1259249;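 active means mean growth activity at or below -80% and every replicate also at or below -80%; inconclusive means mean at or below -80% but some replicate above -80%; inactive means mean growth activity above -80%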;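 further: 0% = DMSO wells and -100% = levofloxacin 16 µg/mL wells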
T cruzi growth-1 – inhibitors of T. cruzi proliferation. 77,000 tested, 5.9% active. inhibition, % at 8.34 µM. T. cruzi beta-gal in NIH3T3, GalScreen luminescence, 90 h;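 active means mean inhibition above about 93%, with at least 55% of replicates each passing it, limit read from the data, passing the limit was not always enough; inconclusive means only one of those two conditions holds; inactive means neither condition holds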
Pf Dd2 growth – inhibitors of Plasmodium falciparum Dd2 growth | P. falciparum Dd2 growth, SYBR Green, 72 h; active compounds read low | AID 1159554 | activity change, % at 10 µM | 94,000 tested, 2.3% active; in the data active means activity change below about -80%; inconclusive means no clear call, values can overlap the other calls
T cruzi growth-2 – blocks T. cruzi growth in NIH3T3 host cells | shares compounds with T cruzi growth-1 | T. cruzi beta-gal in NIH3T3, GalScreen luminescence, 90 h | inhibition, % at 8.35 µM | 5,600 tested, 72% active;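 active means mean replicate inhibition above about 95% and at least 55% of replicates individually reaching it, limit read from the data; inconclusive means only one of the two criteria is met; inactive means neither criterion is met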
T cruzi growth-3 – Trypanosoma cruzi proliferation inhibition; shares compounds with T cruzi growth-1; T. cruzi beta-gal in NIH3T3, GalScreen luminescence, 90 h; inhibition, % at 2.09 µM; 5,600 tested, 21% active; AID 651740;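 active means mean inhibition above about 95%, with at least 55% of replicates also reaching it, limit read from the data; inconclusive means meets just one of the two conditions; inactive means meets neither condition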;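 further: plate controls were neutral control median for no effect and positive control median for full effect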
NIH3T3 tox – NIH/3T3 (mouse) viability loss; 5,600 tested, 14% active; AID 651742; NIH/3T3 viability, CellTiter-Glo ATP luminescence, 90 h; cytotoxicity (signal decrease), % at 8.35 µM; shares compounds with T cruzi growth-1;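 active means mean signal decrease across replicates above about 35% based on untreated-well scatter, with enough replicates individually passing, limit read from the data; inconclusive means no rule stated though some were filed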;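 further: 0% = median of neutral control wells and 100% = median of positive control wells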
NIH3T3 tox 2 – cytotoxicity in mouse NIH/3T3 fibroblasts | AID 651744 | shares compounds with T cruzi growth-1 | 5,600 tested, 56% active | inhibition, % at 24.9 µM | NIH/3T3 viability, CellTiter-Glo ATP luminescence, 90 h;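 active means mean loss of cell viability signal at or above a set limit, and enough replicates individually reaching it; inconclusive means meets only the mean limit or only the replicate share; inactive means meets neither condition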;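 further: 0% = median of neutral control wells and 100% = median of positive control wells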
* = called active by the depositor; ? = inconclusive; / = not tested or not shown. This is a sample that favours compounds with a hit; in the whole collection about 6.8% have one here.

SMILES	C diff growth	T cruzi growth-1	Pf Dd2 growth	T cruzi growth-2	T cruzi growth-3	NIH3T3 tox	NIH3T3 tox 2
CN(C)CC(=O)N1CCCCN2[C@H](CO)[C@@H](c3ccc(/C=C/c4ccccc4)cc3)[C@@H]2C1	6	-21	-17	/	/	/	/
O=C(NCC[C@H]1CC[C@@H](NC(=O)C2CCCC2)[C@@H](CO)O1)c1ccc(F)cc1	0	/	2	/	/	/	/
Cc1noc(C)c1NC(=O)Nc1ccc2c(c1)C(=O)N(C)[C@@H]1CC[C@@H](CC(=O)N[C@H]3CCN(Cc4ccccc4)C3)O[C@H]1CO2	-5	102*	8	17	-25	-1	-1
CN1c2ccc(-c3ccccc3F)cc2[C@@H]2[C@@H](CCN2C(=O)c2ccccn2)[C@H]1CO	-7	116*	-54	106*	55	-1	24
COc1cccc(-c2ccc3c(c2)O[C@H](CN(C)Cc2cccnc2)[C@@H](C)CN([C@H](C)CO)S3(=O)=O)c1	3	113*	-49	98*	108*	64*	86*
Cc1ccc(S(=O)(=O)N(C)C[C@@H]2Oc3cc(-c4cccc(F)c4)ccc3S(=O)(=O)N([C@H](C)CO)C[C@H]2C)cc1	8	104*	-58	92	78	69*	47*
Cc1cccc(-c2ccc([C@H]3[C@@H](CO)N4CCCCN(S(=O)(=O)c5ccccc5C)C[C@H]34)cc2)c1	-9	75	-73	/	/	/	/
C[C@@H]1CN([C@H](C)CO)C(=O)c2cc(NC(=O)Nc3ccc(F)cc3)ccc2O[C@@H]1CN(C)Cc1ccc(Oc2ccccc2)cc1	69	?	-14	96*	30	34	106*
CO[C@@H]1CN(C)C(=O)c2cc(NC(=O)c3ccc(-c4ccccc4)cc3)ccc2OC[C@H](C)NC[C@@H]1C	/	/	-76	/	/	/	/
C[C@H]1CN([C@@H](C)CO)C(=O)c2cc(NC(=O)Nc3ccccc3)ccc2O[C@@H]1CN(C)S(C)(=O)=O	-3	12	3	/	/	/	/
C[C@H]1CN([C@@H](C)CO)S(=O)(=O)c2ccc(-c3ccc(F)cc3)cc2O[C@H]1CN(C)C(=O)C1CCCCC1	3	112*	-49	96*	57	21	101*
CS(=O)(=O)Nc1ccc2c(c1)[C@H]1C[C@@H](CC(=O)NCc3ccncc3)O[C@@H](CO)[C@H]1O2	0	107*	19	-2	-12	-3	-4
C[C@@H]1CCCCO[C@@H](CN(C)C(=O)c2ccccc2)[C@H](C)CN([C@H](C)CO)C(=O)c2cc(NC(=O)Nc3ccc(C(F)(F)F)cc3)ccc2O1	-7	?	-57	103*	117*	-7	9
Cc1ccc(S(=O)(=O)Nc2ccc3c(c2)C(=O)N([C@H](C)CO)C[C@H](C)[C@@H](CN(C)S(=O)(=O)c2cccs2)OCCCC[C@H](C)O3)cc1	-7	/	/	/	/	/	/
COCC(=O)Nc1ccc2c(c1)[C@H]1C[C@H](CC(=O)NCc3ccc(Cl)cc3)O[C@@H](CO)[C@H]1O2	-3	-22	13	/	/	/	/
O=C(c1cccc(F)c1)N1CCCCN2[C@@H](CO)[C@H](c3ccc(/C=C/c4ccccc4)cc3)[C@@H]2C1	-29	111*	-12	103*	93	45*	103*
C[C@H](NC(=O)[C@H]1[C@H](CO)[C@H]2Cn3c(ccc(C4=CCCCC4)c3=O)[C@@H]1N2)c1ccccc1	-4	-8	16	/	/	/	/
CO[C@H]1CN(C)C(=O)c2ccc(NC(=O)c3nc4ccccc4s3)cc2OC[C@@H](C)N(Cc2cccnc2)C[C@H]1C	-7	?	-49	105*	88	11	59*
C[C@H]1CN([C@@H](C)CO)C(=O)c2cc(C3=CCCCC3)cnc2O[C@@H]1CN(C)C(=O)c1cccc(F)c1	-11	105*	-46	108*	22	-7	53*
C[C@@H]1CN([C@@H](C)CO)S(=O)(=O)c2ccc(C3=CCCCC3)cc2O[C@@H]1CN(C)S(C)(=O)=O	-9	59	57	/	/	/	/
COc1ccc(NC(=O)N2CC(=O)N3[C@H](C2)[C@@H](c2ccc(-c4ccccc4)cc2)[C@@H]3CO)cc1	1	/	-19	/	/	/	/
C[C@@H]1CN([C@@H](C)CO)C(=O)c2cc(NS(=O)(=O)c3ccc(F)cc3)ccc2O[C@@H]1CN(C)S(=O)(=O)c1ccc(Cl)cc1	0	92*	14	110*	49	23	46*
C[C@H](CO)N1C[C@H](C)[C@@H](CN(C)Cc2ccncc2)Oc2ccc(NC(=O)NC3CCCCC3)cc2CC1=O	1	52	-22	/	/	/	/
C[C@@H]1CN([C@@H](C)CO)C(=O)Cc2cc(NC(=O)Cc3ccccc3)ccc2O[C@@H]1CN(C)C	0	/	1	/	/	/	/
CC(C)NC(=O)N(C)C[C@H]1OCCCC[C@H](C)Oc2ccc(NC(=O)CCC(F)(F)F)cc2C(=O)N([C@H](C)CO)C[C@@H]1C	-2	16	-3	/	/	/	/
SMILES	C diff growth	T cruzi growth-1	Pf Dd2 growth	T cruzi growth-2	T cruzi growth-3	NIH3T3 tox	NIH3T3 tox 2
C[C@@H]1CN([C@@H](C)CO)C(=O)c2cccc(NC(=O)C3CCCCC3)c2O[C@@H]1CN(C)Cc1ccccc1	-1	/	-41	/	/	/	/
COc1ccc(C#Cc2ccc([C@H]3[C@H]4CN(Cc5ccccc5F)CCCCN4[C@H]3CO)cc2)cc1	0	5	-35	/	/	/	/
OC[C@H]1[C@@H](c2ccc(-c3ccccc3)cc2)[C@@H]2CN(CCC(F)(F)F)CCCCN12	1	65	-66	/	/	/	/
O=C(C1CCCC1)N1CCCCN2[C@H](CO)[C@@H](c3ccc(-c4cccc(F)c4)cc3)[C@@H]2C1	7	104*	-22	98*	115*	42*	106*
COc1ccc(NC(=O)N(C)C[C@H]2Oc3cc(-c4ccncc4)ccc3S(=O)(=O)N([C@H](C)CO)C[C@@H]2C)cc1	0	63	-17	/	/	/	/
C[C@@H]1CN([C@@H](C)CO)C(=O)c2cc(C#CCC3CCCC3)cnc2O[C@H]1CN(C)C(=O)CC1CC1	15	100*	-33	?	48	21	39*
C[C@@H]1CN([C@@H](C)CO)C(=O)c2cc(-c3cncnc3)cnc2O[C@@H]1CN(C)C(=O)Nc1ccc2c(c1)OCO2	-6	44	58	/	/	/	/
C[C@@H]1CN([C@@H](C)CO)C(=O)c2cc(NS(=O)(=O)c3ccc(Cl)cc3)ccc2O[C@@H](C)CCCCO[C@H]1CN(C)S(=O)(=O)c1ccccc1	-4	120*	-22	108*	53	11	4
CCC(=O)N1[C@@H]2Cn3c(ccc(C4=CCCC4)c3=O)[C@H]1[C@@H](C(=O)N[C@@H](C)c1ccccc1)[C@@H]2CO	-1	63	-11	/	/	/	/
C[C@H]1CN([C@@H](C)CO)C(=O)c2cccc(NC(=O)c3nc4ccccc4s3)c2O[C@@H]1CN(C)Cc1ccc(C(=O)O)cc1	-3	25	-8	/	/	/	/
CC(C)NC(=O)Nc1ccc2c(c1)C(=O)N([C@@H](C)CO)C[C@@H](C)[C@@H](CN(C)C(=O)Cc1ccccc1)OCCCC[C@H](C)O2	-2	4	-6	/	/	/	/

Assay outcomes as filed in PubChem.
